A selection: hits, their analogues and other compounds. The true share with any hit is near 1.2%.
RGS8-Gao: modulates binding of RGS8 to human Galphao | 220,000 compounds, 0.34% hits | AID 1423 | multiplexed bead flow cytometry; actives lie on both sides | response (percent of control binding), % at 10 µM; in the data active means response below about 60% or above about 140%; inactive means in between;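 further: Galphao activated as the GDP aluminium fluoride complex binding bead-coupled RGS8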
Target sequence (P09471 whole entry, looked up): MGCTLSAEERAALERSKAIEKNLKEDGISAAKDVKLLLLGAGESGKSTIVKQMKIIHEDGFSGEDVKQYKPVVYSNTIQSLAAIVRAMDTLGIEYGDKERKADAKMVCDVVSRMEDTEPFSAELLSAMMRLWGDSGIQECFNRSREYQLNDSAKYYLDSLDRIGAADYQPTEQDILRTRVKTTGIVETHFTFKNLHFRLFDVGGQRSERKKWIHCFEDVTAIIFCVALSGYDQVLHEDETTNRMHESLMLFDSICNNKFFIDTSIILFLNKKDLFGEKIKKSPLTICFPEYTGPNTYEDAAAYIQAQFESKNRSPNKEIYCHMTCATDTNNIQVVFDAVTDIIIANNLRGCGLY
GSH fluor: compound fluoresces at 488/530 nm on GSH beads; 190,000 compounds, 0.25% hits; GSH beads flow cytometry, compound fluorescence 488/530 nm; hits give high values; fluorescence (KMESF) at 10 µM; in the data active means fluorescence above about 89;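 further: glutathione beads carrying GST-tagged Bcl family fusion proteins plus one bare bead set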
RGS16-Gao: modulates binding between human RGS16 and Galphao; 220,000 compounds, 0.38% hits; O15492+P09471; binding response (% of control), % at 10 µM; bead-based flow cytometry RGS16-Galphao binding, fluorescence; actives lie on both sides;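 further: Galphao activated by GDP with aluminum fluoride before binding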
Avidin bead fluor: compound fluoresces at 488/530 nm on avidin beads; fluorescence (KMESF) at 10 µM; 220,000 compounds, 0.38% hits; compound fluorescence 488/530 nm, flow cytometry; hits give high values; in the data active means fluorescence above about 47
RGS4-Gao reg: modulates binding of RGS4 to human Galphao | Multiplexed bead flow cytometry; actives lie on both sides | binding response (% of control), % at 10 µM | 220,000 compounds, 0.33% hits; in the data active means binding response below about 49% or above about 150%; inactive means in between;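 further: fluorescent Galphao activated with aluminum fluoride binding bead-coupled RGS4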
RGS7-Gao: regulators of human RGS7-Galphao interaction | Multiplexed bead flow cytometry, RGS7-Galphao binding; actives lie on both sides | binding response (% of control), % at 10 µM | 220,000 compounds, 0.35% hits; in the data active means binding response below about 49% or above about 150%; inconclusive means no clear call, values can overlap the other calls; inactive means in between;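 further: fluorescent Galphao held in activated GDP-AlF4 state binding bead-coupled RGS7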
RGS4-Gao HTS: RGS4-Galphao interaction regulator (human); shares compounds with RGS16-Gao; multiplexed bead flow cytometry, RGS–Galpha-o binding; RGS4–Galpha-o binding response, % at 10 µM; 1,600 compounds, 99% hits;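 further: fluorescently labeled Galpha-o bound to GDP with aluminium fluoride binding biotinylated RGS beads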
Biotin-avidin: biotin-avidin bead binding disruption counter-screen; shares compounds with RGS16-Gao; streptavidin beads, fluorescein-biotin binding, flow cytometry; inhibition, % at 10 µM; 1,700 tested, under 10 active;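 active means inhibition above 50%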;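 further: median green fluorescence of gated singlet beads compared with DMSO control wells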
RGS8-Gao confirm: RGS8-Galphao interaction regulation, single point confirmation; shares compounds with RGS16-Gao; bead-based flow cytometry RGS8-Galphao binding, fluorescence; actives lie on both sides; binding response (% of control), % at 10 µM; 1,700 compounds, 3% hits; AID 1836; in the data active means binding response below about 72% or above about 130%; inactive means in between;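 further: Galphao activated as GDP AlF4 complex before binding bead RGS8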
RGS7-Gao confirm: RGS7-Galphao interaction regulation, single point confirmation. AID 1837. 1,700 compounds, 7.8% hits. response (percent of control binding), % at 10 µM. shares compounds with RGS16-Gao. bead-based flow cytometry RGS7-Galphao binding; actives lie on both sides; in the data active means response below about 75% or above about 130%; inactive means in between;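 further: fluorescent Galphao activated with GDP and aluminum fluoride binding bead-coupled RGS7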
RGS16-Gao single: RGS16-Galphao interaction regulation, single point confirmation; shares compounds with RGS16-Gao; bead-based flow cytometry, RGS16-Galphao binding; actives lie on both sides; response (% of control binding), % at 10 µM; 1,700 compounds, 4% hits; AID 1838; in the data active means response below about 74% or above about 130%; inactive means in between;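 further: Galphao activated as the GDP aluminium fluoride complex binding bead-coupled RGS16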
RGS4-Gao confirm: confirmation of regulators of human RGS4-Galphao interaction | 1,700 compounds, 4% hits | shares compounds with RGS16-Gao | RGS4-Galphao binding, multiplexed bead flow cytometry; actives lie on both sides | binding response (% of control), % at 10 µM; in the data active means binding response below about 74% or above about 130%; inactive means in between
RGS19-Gao conf: confirmation of regulators of human RGS19-Galphao interaction; shares compounds with RGS16-Gao; bead-based flow cytometry RGS19-Galphao binding; actives lie on both sides; response (percent of control binding), % at 10 µM; 1,700 compounds, 5% hits; AID 1841; in the data active means response below about 50% or above about 160%; inactive means in between
Hits are given with their value; n = inactive; u = inconclusive; x = not tested or not shown; [ ] = another dose, or the depositor's remark. Unless noted, how the calls were made is not given here.

SMILES | RGS8-Gao | GSH fluor | RGS16-Gao | Avidin bead fluor | RGS4-Gao reg | RGS7-Gao | RGS4-Gao HTS | Biotin-avidin | RGS8-Gao confirm | RGS7-Gao confirm | RGS16-Gao single | RGS4-Gao confirm | RGS19-Gao conf
COc1ccccc1NC(=O)CC(c1ccc(OC(C)C)cc1)c1ccccc1OC (stereo not given) | n | n | n | n | n | n | x | x | x | x | x | x | x
Nc1nc(N2CCOCC2)nc(N(c2ccccc2)c2ccccc2)n1 | n | n | n | n | n | n | x | x | x | x | x | x | x
COCCCNC(=O)c1ccc(N2CCOCC2)c(NS(=O)(=O)c2ccc(OC)cc2)c1 | x | n | x | x | x | x | x | n | n | n | n | n | n
O=C(Cn1c2ccccc2c(=O)c2ccccc21)N/N=C/c1cc([N+](=O)[O-])ccc1N1CCCCCC1 | x | n | x | x | x | x | x | n | n | 134.7[activator] | 139.5[activator] | 129.1[activator] | 384.1[activator]
CCC(Oc1cc(Cl)ccc1Cl)C(=O)NNC(=O)CCC(=O)O (stereo not given) | n | n | 13.3 | n | n | n | 80.0 | n | n | n | n | n | n
O=C(NCc1ccc2c(c1)OCO2)c1ccc(CSCc2ccccc2Cl)o1 | n | n | n | n | n | 48 | 54 | n | n | n | n | n | n
CCOc1ccc(S(=O)(=O)NC2CCCCCC2)cc1 | 50 | n | n | n | 46 | 35 | x | n | n | n | n | n | n
Nc1ccc(NC(=O)NC2CCCCC2)cc1[N+](=O)[O-] | n | n | n | n | n | n | x | x | x | x | x | x | x
C#CCNC(=O)C1=C[C@@H](C(C)(C)C)C[C@@H](OCc2ccc(CO)cc2)O1 | 22 | n | 17 | n | 30 | 21 | x | n | n | n | n | n | n
Cc1ccc(C(=O)Nc2ccc(S(=O)(=O)N3CCOCC3)cc2)cc1 | n | n | n | 227 | 151[activator] | 365[activator] | x | n | n | n | n | n | n
Cc1ccc(-c2nn(CCC(=O)O)cc2CCC(=O)O)cc1 | n | n | n | n | n | n | x | x | x | x | x | x | x
c1cc2c(cc1Nc1nc(-c3ccc4c(c3)OCO4)cs1)OCCO2 | n | n | n | n | n | n | x | x | x | x | x | x | x
COc1ccccc1N1CCN(S(=O)(=O)c2cc(C(F)(F)F)cc(C(F)(F)F)c2)CC1 | n | x | n | n | n | u | x | x | x | x | x | x | x
CN(Cc1cn(C)nc1-c1ccccc1F)CC1CCCCO1 (stereo not given) | n | n | n | n | n | 46 | 74 | n | n | n | n | n | n
CN(C)CCNC(=O)/C(=C/c1ccc(-c2ccc(Cl)cc2)o1)NC(=O)c1ccccc1 | 162.5[activator] | n | n | n | 182.5[activator] | 185.5[activator] | x | n | n | n | n | n | n
CC(=O)c1c(C)[nH]c(C(=O)CSc2nnc(-c3ccco3)o2)c1C | n | n | n | n | n | u | x | x | x | x | x | x | x
CN(C)[C@@H]1C(=O)C(C(=O)NCN2CCCC2)=C(O)[C@@]2(O)C(=O)C3=C(O)c4c(O)cccc4[C@@](C)(O)C3CC12 (stereo not given in full) | 18.4 | n | n | n | 21.5 | 8.3 | x | n | 53.1 | 25.9 | 54.5 | 60.3 | 35.3
O=[N+]([O-])c1ccc(/C=N/n2c(COc3ccccc3)n[nH]c2=S)cc1 | n | n | n | n | n | n | x | x | x | x | x | x | x
C/C(=N/NC(=O)c1cccs1)c1cccc(NC(=O)C2CC2)c1 | n | n | n | x | n | n | x | x | x | x | x | x | x
CCNC(=O)C(Sc1ccccc1)c1ccccc1 (stereo not given) | n | n | 252[activator] | n | n | n | 106 | n | n | n | n | n | n

Bioassay records from PubChem.
